Assay outcomes deposited in PubChem by Broad Institute.
Only some compounds are listed: those with a hit (about 0.58% of all), similar ones and a draw of the others.
TcdB inh = inhibitors of Clostridioides difficile toxin B glycohydrolase; TcdB glycohydrolase enzymatic assay, plate reader; inhibition, % at 9.99 µM; 350,000 compounds, 0.24% hits; AID 652162; in the data active means inhibition above about 10%
Mtb BioA inh = inhibitors of Mycobacterium tuberculosis BioA enzyme. purified M. tuberculosis BioA enzyme, plate reader. inhibition, % at 9.99 µM. 360,000 compounds, 0.096% hits; in the data active means inhibition above about 40%
Vc quorum ag-1 = induces V. cholerae light production without autoinducers | V. cholerae BH1578 lux reporter, luminescence, 6 h | 350,000 compounds, 0.16% hits | activation, % at 18.7 µM; in the data active means activation mostly above about 9.7%, no sharp cut-off
Y pestis TopoI = Y. pestis Topo-I inhibition via cleavage products. AID 504884. Y. pestis Topo-I cleavage product accumulation, plate reader. activity, % at 10 µM. 360,000 compounds, 0.064% hits; in the data active means activity above about 50%, passing the limit was not always enough
FadD28 FP inh = M. tuberculosis FadD28 bisubstrate binding inhibition; 360,000 compounds, 0.22% hits; AID 588549; FadD28 bisubstrate probe binding, fluorescence polarization; inhibition, % at 12.5 µM; in the data active means inhibition above about 8.5%, passing the limit was not always enough
Vc quorum ag-2 = quorum light induction in BH1578 reporter strain | shares compounds with Vc quorum ag-1 | V. cholerae BH1578 lux reporter, luminescence, 6 h | 620 tested, under 10 active | activation, % at 50 µM; call rule not given here
HeLa tox = kills HeLa cells within 24 hours; shares compounds with Vc quorum ag-1; HeLa viability, CellTiter-Glo ATP luminescence; activity change, negative = cytotoxicity, % at 35 µM; 25 tested, under 10 active;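 active means signal drop with fitted half-maximal concentration at or below twice the highest valid dose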
* = called active by the depositor; i = inactive; ? = inconclusive; . = no result given.

SMILES	TcdB inh	Mtb BioA inh	Vc quorum ag-1	Y pestis TopoI	FadD28 FP inh	Vc quorum ag-2	others
O=C(Nc1ncc([N+](=O)[O-])s1)c1ccc2c(c1)OCO2	2	2	0	-2	-1	.
Cc1cc(C)c(S(C)(=O)=O)c(Oc2ccc(C(C)(C)C)cc2)n1	.	.	12	-4	2	0
CCCn1nnnc1NCc1ccc(C(C)C)cc1	2	-4	.	-1	0	i	HeLa tox=6
CCOC(=O)C1CCN(C(=O)C2c3ccccc3C(=O)N(C)C2c2ccc(OC)cc2)CC1 (stereo not given)	.	0	17*	10	-1	1
Cc1ccc2occ(C(c3nnnn3Cc3ccccc3)N3CCOCC3)c(=O)c2c1 (stereo not given)	.	.	25*	13	-1	1
Cc1ccc(S(=O)(=O)N2CCN(C(=O)COC(=O)/C=C/c3ccc(F)cc3)CC2)c(C)c1	5	-1	2	9	-4	0
COc1ccc(CCNC(=O)C(=O)NCC2CCCN2S(=O)(=O)c2ccc(OC)cc2)cc1 (stereo not given)	0	-1	29*	28	-5	0
Cc1ccc(C2(C)NC(=O)N(CC(=O)NCCC3=CCCCC3)C2=O)cc1 (stereo not given)	.	1	228*	10	1	0
Cn1c(=O)c2c(nc(SCCN3CCOCC3)n2Cc2cccc3ccccc23)n(C)c1=O	.	5	12	24	-2	0
COc1ccc(N=Nc2ccc(N)nc2N)cc1	0	0	0	-13	-4	.
Cc1cc(C)c(S(C)(=O)=O)c(Oc2cccc(Cl)c2)n1	.	3	0	1	-1	.
CC(C)N1CCc2c(sc(NC(=O)c3ccc4ccccc4c3)c2C(N)=O)C1	-3	-7	138*	-8	-4	1
Cc1ccc(N/C(N)=N/c2nc(C)cc(C)n2)cc1	.	-1	0	0	-4	.
O=c1[nH][nH]c2c([N+](=O)[O-])ccc(F)c12	0	.	.	.	.	.
O=C(Nc1cccc(Cl)c1)N[C@H]1CC[C@@H](CCNC(=O)C2CCOCC2)O[C@H]1CO	0	-2	.	.	.	.
COc1ccccc1NC(=O)c1ccc(NC(=O)COC(=O)c2ccc(O)cc2)cc1	-1	-1	-2	3	-2	.
CO[C@@H]1CN(C)C(=O)c2ccc(NC(=O)Nc3cccc(Cl)c3)cc2OC[C@H](C)N(C(=O)Nc2c(C)noc2C)C[C@H]1C	-1	.	.	.	.	.
COc1ccc(NC(=O)N(C)C[C@@H]2Oc3c(NC(=O)Nc4ccc(C(F)(F)F)cc4)cccc3C(=O)N([C@H](C)CO)C[C@@H]2C)cc1	.	-3	.	.	.	.
O=C(c1ccncc1)N1CC[C@@H]2[C@@H](CO)Nc3ccc(-c4ccccc4)cc3[C@@H]21	8	10	.	.	.	.
O=S(=O)(Nc1ccc(-c2csc(-c3ccccc3)n2)cc1)c1ccc(F)cc1	.	-2	25*	1	-2	0
CC(=O)c1cc2c(cc1NC(=O)Cc1c(C)noc1C)OCO2	0	0	22*	1	0	1
COc1cccc(OCC(=O)NC2CCCCC2)c1	0	.	37*	-1	-3	39
N#Cc1cccc(-c2ccc(C3[C@@H]4CN(C(=O)Cc5ccccc5)C[C@H]3N4)cc2)c1 (stereo not given in full)	0	.	.	.	.	.
CCCNC(=O)Nc1ccc2c(c1)C(=O)N(C)[C@H]1CC[C@@H](CC(=O)O)O[C@@H]1CO2	.	-7	.	.	.	.
O=C(C[C@@H]1CC[C@@H]2[C@H](COC[C@H](O)CN2S(=O)(=O)c2ccccc2)O1)NCCN1CCCC1	0	.	.	.	.	.
SMILES	TcdB inh	Mtb BioA inh	Vc quorum ag-1	Y pestis TopoI	FadD28 FP inh	Vc quorum ag-2	others
c1ccc2c(c1)OCC(c1csc3ncnc(N4CCOCC4)c13)O2 (stereo not given)	.	.	i	9	0	.
COc1ccc2c3c(n(C)c2c1)[C@H](CO)N(C(=O)CN(C)C)CC31CCN(C(=O)CN(C)C)CC1	-3	.	.	.	.	.
CC(=O)Nc1nnc(SCC(=O)Nc2nc(C)cs2)s1	2	0	0	-4	-4	.
Cc1ccc(-n2cccc2/C=C2/NC(=O)N(CC(=O)Nc3cccc(C)c3)C2=O)cc1	1	.	i	-4	?	.
COc1ccc(N2CC(C(=O)Nc3cc(C(F)(F)F)ccc3N3CCCC3)CC2=O)c(OC)c1 (stereo not given)	1	-2	19	20	-4	5
CCc1cc(C(=O)N2CCN(C(=O)c3ccccc3)CC2)sc1C	1	-1	14	5	-3	0
O=C(NNC(=O)c1ccccc1O)c1ccc(Cl)cc1	.	-1	0	4	1	.
CCCCCCCNC(=O)C1(CC2CC(c3cccc(Br)c3)=NO2)CCN(C(=O)OC(C)(C)C)CC1 (stereo not given)	-1	0	0	3	-4	.
COc1ccc(S(=O)(=O)N2CCSC2c2ccc(N)cc2)cc1 (stereo not given)	.	-1	12	6	-1	0
CCCC#Cc1ccc([C@@H]2[C@H](CO)N3C(=O)CN(C(=O)c4ccccn4)C[C@@H]23)cc1	0	.	.	.	.	.
CN1C(=O)c2cc(NC(=O)c3cccc(C(F)(F)F)c3)ccc2OC[C@H]2O[C@@H](CC(=O)O)CC[C@H]21	1	0	.	.	.	.
CCc1cc(C(=O)N2CCN(c3ccccn3)CC2)sc1C	1	2	0	25	1	.
COc1ccc2c3c([nH]c2c1)[C@@H](CO)N(Cc1nccs1)CC31CCN(Cc2cncnc2)CC1	1	.	.	.	.	.
O=c1[nH]cnc2c1sc1nc(-c3ccccc3)c3c(c12)CCCC3	-1	.	0	9	-4	.
COc1ccc(OCc2nnc3n2N=C(c2ccc(OC)cc2)CS3)cc1	-4	5	27	13	-4	3
O=C(c1ccccc1)N1CCC(c2nc(-c3ccc(S(=O)(=O)N4CCOCC4)cc3)no2)CC1	.	-2	7	25	2	1
Cn1c(CCNC(=O)c2ccco2)nc2cc(NC(=O)NC3CCCCC3)ccc21	.	-2	7.6*	-3	-2	0
Cc1cccc(N2CCN(C(=O)C34CC5CC(CC(C5)C3)C4)CC2)c1C	.	1	22*	0	-1	1
O=C(Cc1ccc(-c2ccccc2)cc1)NC1CCCC1	0	-3	.	-8	-4	.	HeLa tox=-14
CCOC(=O)c1ccccc1NC(=O)C1=COCCO1	3	1	i	0	-4	.
CCc1ccc(S(=O)(=O)Nc2ccc(O)c3c(=O)cc(-c4ccccc4Cl)oc23)cc1	1	-2	2	7	-4	.
Cc1cc(=O)[nH]c(CN2CCC(c3ccccc3)CC2)n1	0	.	.	-3	0	1
